Results reported in PubChem BioAssay (NCATS).
Results filed as inconclusive are left out. Activity calls are given as the source filed them. Calls come from the whole dose curve.

Columns and labels:
[1] = Primary qHTS for inhibitors of SARS-S pseudo-typed particle cell entry (AID 1479145); note: nearly all actives have a fitted effect of over 45% in size
[2] = Primary qHTS for Huh7 cytotoxicity: counterscreen for inhibitors of MERS-S pseudotyped particle cell entry (AID 1479147)
[3] = Primary qHTS for inhibitors of MERS-S pseudo-typed particle cell entry (AID 1479149); note: nearly all actives have a fitted effect of over 60% in size
[4] = Primary qHTS for Vero E6 cytotoxicity: counterscreen for inhibitors of SARS-S pseudo-typed particle cell entry (AID 1479150)

Measured: Potency

NCCc1cnc[nH]1
inactive: [1] | [2] | [3] | [4]

C[C@]12CCC(=O)C=C1CC[C@@H]1[C@@H]2[C@@H](O)C[C@@]2(C)[C@H]1CC[C@]2(O)C(=O)CO
inactive: [1] | [2] | [3] | [4]

Nc1ccc(S(=O)(=O)Nc2cnc3ccccc3n2)cc1
inactive: [1] | [2] | [3] | [4]

CC(=O)O[C@H]1C[C@@H]2CC[C@@H]3[C@H](CC[C@@]4(C)[C@H]3C[C@H]([N+]3(C)CCCCC3)[C@@H]4OC(C)=O)[C@@]2(C)C[C@@H]1N1CCCCC1
inactive: [1] | [2] | [3] | [4]

CCCCOc1ccc(OCCCN2CCOCC2)cc1
inactive: [1] | [2] | [3] | [4]

O=C(CCCCC(=O)Nc1c(I)cc(I)c(C(=O)O)c1I)Nc1c(I)cc(I)c(C(=O)O)c1I
inactive: [1] | [2] | [3] | [4]

C[N+]12CCC(CC1)C(OC(=O)C(O)(c1ccccc1)c1ccccc1)C2 (stereo not drawn)
inactive: [1] | [2] | [3] | [4]

CC(CNC1CCCCC1)OC(=O)c1ccccc1 (stereo not drawn)
inactive: [1] | [2] | [3] | [4]

CCOC(=O)c1ccc(NC(=O)CN2CCCCC2)cc1
inactive: [1] | [2] | [3] | [4]

CCCCOc1ccc(CC(=O)NO)cc1
inactive: [1] | [2] | [3] | [4]

CCOc1ccc2nc(S(N)(=O)=O)sc2c1
inactive: [1] | [2] | [3] | [4]

N[C@H](C(=O)O)[C@@H](O)c1ccc(O)c(O)c1
inactive: [1] | [2] | [3] | [4]

C[C@@H]1C[C@H]2[C@@H]3CCC4=CC(=O)C=C[C@]4(C)[C@@]3(F)[C@@H](O)C[C@]2(C)[C@H]1C(=O)CO
inactive: [1] | [2] | [3] | [4]

CN1CCCN=C1/C=C/c1cccs1
inactive: [1] | [2] | [3] | [4]

O=C1OC2(c3ccccc31)c1cc(I)c(O)c(I)c1Oc1c2cc(I)c(O)c1I
inactive: [1] | [2] | [3] | [4]

CCN(CC)CC(=O)Nc1c(C)cccc1C
inactive: [1] | [2] | [3] | [4]

CC(=O)Oc1c(C)c(C)c2c(c1C)CC[C@@](C)(CCC[C@H](C)CCC[C@H](C)CCCC(C)C)O2
inactive: [1] | [2] | [3] | [4]

C[C@]12CC[C@@H]3c4ccc(O)cc4CC[C@H]3[C@@H]1CCC2=O
inactive: [1] | [2] | [3] | [4]

Cc1ccc(C(=O)Oc2ccc(C(O)CNC(C)(C)C)cc2OC(=O)c2ccc(C)cc2)cc1 (stereo not drawn)
inactive: [1] | [2] | [3] | [4]

CC(C)C[C@@H](N)C(=O)O
inactive: [1] | [2] | [3] | [4]

CC(C(=O)O)c1ccc2c(c1)Cc1cccnc1O2 (stereo not drawn)
inactive: [1] | [2] | [3] | [4]

C=CC[N+]1([C@H]2C[C@H]3[C@@H]4CC[C@H]5C[C@H](OC(C)=O)[C@@H](N6CCCCC6)C[C@]5(C)[C@H]4CC[C@]3(C)[C@H]2OC(=O)CC)CCCCC1
inactive: [1] | [2] | [3] | [4]

CCOC(=O)c1cccc(N)c1
inactive: [1] | [2] | [3] | [4]

C[C@@H]1C[C@H]2[C@@H]3CCC4=CC(=O)C=C[C@]4(C)[C@@]3(F)[C@@H](O)C[C@]2(C)[C@@]1(O)C(=O)COC(=O)c1ccncc1
inactive: [1] | [2] | [3] | [4]

CCOC(=O)[C@H](CCc1ccccc1)N[C@H]1CS[C@H](c2cccs2)CN(CC(=O)O)C1=O
inactive: [1] | [2] | [3] | [4]

CC(=O)OCC1=C(C(=O)O)N2C(=O)[C@@H](NC(=O)CSc3ccncc3)[C@H]2SC1
inactive: [1] | [2] | [3] | [4]

NCCc1ccc(O)c(O)c1
inactive: [1] | [2] | [3] | [4]

NC1=NCC2c3ccccc3Cc3ccccc3N12 (stereo not drawn)
inactive: [1] | [2] | [3] | [4]

Brc1c(NC2=NCCN2)ccc2nccnc12
inactive: [1] | [2] | [3] | [4]

CCN1CCN(c2cc(-c3ccc(F)cc3)c3c(n2)CCCCCC3)CC1
inactive: [1] | [2] | [3] | [4]

OC[C@H]1O[C@@H](O[C@@H]2[C@@H](CO)O[C@](O)(CO)[C@H]2O)[C@H](O)[C@@H](O)[C@H]1O
inactive: [1] | [2] | [3] | [4]

CCCCCC1Nc2cc(C(F)(F)F)c(S(N)(=O)=O)cc2S(=O)(=O)N1 (stereo not drawn)
inactive: [1] | [2] | [3] | [4]
